Results published in PubChem BioAssay.
“And” between values parts separate entries of the source, which are not always exact repeats. Equal values may be shown once. The source made the active and inactive calls.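 The calls were made as follows, unless noted: active = inhibition at or above 50% relative to wild type and mutant plate controls; inactive = inhibition below 50%.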

Tests used:
[1] = inhibitors of TNFa-induced NFkB p65 translocation, primary screen, imaging, HUVEC, MLSMR starter and 10KST1 sets (AID 438;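 active = inhibition above 20% together with a positive visual image hit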;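 also: compound added about 3h40 before a 20 min TNFalpha stimulation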;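 as to inhibition: signal is the nuclear over cytoplasmic p65 intensity ratio per well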); details: HUVEC TNFa-induced p65 nuclear translocation; cell count: measured here: nuclei count (cytotoxicity indicator), at 2.08 µM; inhibition: at 2 µM, stronger effect = higher value, 0% TNFa-plus-vehicle, 100% no-TNFa wells
[2] = reduction of polyQ htt aggregates in cells – imaging, exon1htt(103Q)mCFP cells, high-content imaging, primary screen (AID 483;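 active = visual image review flags a hit and inhibition of aggregation exceeds 20%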;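 also: compound exposure lasted 3 days before fixation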;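 as to nuclei count: percent of the per-plate median nuclei count of sample wells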); details: exon1htt(103Q)mCFP cell line, aggregate imaging, at 2 µM; inhibition of aggregation: stronger effect = higher value; nuclei count: measured here: cell count, toxicity
[3] = endothelial E-selectin expression blockers – imaging, HUVEC, immunofluorescence, MLSMR starter and 10KST1 sets, primary screen (AID 487;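 active = visually confirmed hit in the image check and inhibition above 20%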;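 as to inhibition: signal is fraction of cell area covered by stained E-selectin grains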;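 as to nuclei count: 100% = median nuclei count of all wells on the same plate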); details: HUVEC TNFalpha-induced E-selectin immunofluorescence imaging, at 2 µM; inhibition: stronger effect = higher value; nuclei count: measured here: cell number, toxicity
[4] = Primary imaging screen for DUSP6 inhibitors that restore phospho-Erk in transfected HeLa cells, chemical complementation (AID 609;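 active = compounds giving at least 50% inhibition in the cell-based MKP-3 phosphatase rescue imaging test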;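 as to inhibition: phospho-Erk level distribution per well compared with pooled transfected vehicle control wells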); details: HeLa MKP-3 transfected, phospho-Erk imaging KS statistic, at 10 µM, cells stimulated with TPA for 15 min
[5] = molecular target: Dual specificity protein phosphatase 6 (Homo sapiens) (UniProt Q16828); assay: as above; details: HeLa MKP-3 transfected, phospho-Erk imaging KS statistic; at 10 µM; stronger effect = higher value; cells stimulated with TPA for 15 min
[6] = molecular target: Voltage-gated potassium channel subunit beta-2 (Rattus norvegicus) (UniProt P62483); assay: inhibitors of rat Kvbeta2 reductase activity – biochemical, NADPH fluorescence, primary screen (AID 622;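 active = fluorescence slope higher than the sample average by over 3 SD, cut at about -0.22 in these data, passing the limit was not always enough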;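 also: slope of raw intensity against log time taken from 70 to 1610 s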); details: recombinant KvBeta, 4-cyanobenzaldehyde reduction, at 10 µM, stronger effect = higher value
[7] = molecular target: Voltage-gated potassium channel subunit beta-2 (Rattus norvegicus) (UniProt P62483); assay: enhancers of rat Kvbeta2 NADPH turnover – biochemical, NADPH fluorescence, primary screen (AID 623;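 active = NADPH fluorescence slope more negative than the mean of all samples by about 3 SD, 99.7% confidence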;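 also: fluorescence intensity change per second fitted from 20 to 320 s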); details: Recombinant KvBeta, NADPH fluorescence decrease slope, 10 min; at 10 µM; stronger effect = lower value
[8] = molecular target: Alpha-2C adrenergic receptor (Homo sapiens) (UniProt P18825); assay: compounds altering alpha2C-coupled GIRK flux – cell-based, HEK293 alpha2C/GIRK1/2, thallium flux, primary screen (AID 624;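 active = fluorescence slope after compound addition differing from the mean of all screened samples at 99.7% confidence, in either direction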;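 also: slope of fluorescence ratio to pre-addition baseline per second over 15 to 24 s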); details: thallium flux BTC fluorescence, at 10 µM, actives lie on both sides
[9] = inhibitors of larval lipid processing in zebrafish, primary screen, whole organism, PED6 fluorescence, gall bladder and intestine (AID 686;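 active = a full or partial loss of lipid-probe fluorescence in the fish gall bladder, intestine or both, judged by eye; inactive = no fluorescence loss, or compound toxic to the fish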;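 also: larvae 5 to 7 days old with five fish per well; signal comes from phospholipase A2 cleavage of quenched PED6 carried via bile; overnight exposure to compound and PED6 before scoring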); details: Zebrafish larvae PED6 lipid processing, fluorescence scoring; screened at 20 µM (by protocol)
[10] = loss of swimming-algae plug formation – whole organism, Chlamydomonas reinhardtii, WT vs cilia-less mutant, absorbance, 96-well, primary screen (AID 463189); details: Chlamydomonas reinhardtii gravitaxis, OD600 absorbance, 2 days; at 10 µM; stronger effect = higher value;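 also: 0% = wild type cc124 cells in DMSO and 100% = ciliumless bld1 mutant cells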
[11] = blockers of RIG-like receptor reporter activation – cell-based, Sendai virus stimulus, luciferase, 10K MLSCN set, TLR/RLR signaling modifier project, primary screen (AID 602276;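 active = inhibition at or above 50% at 10 µM; inactive = inhibition below 50%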;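 also: firefly luciferase from ISG56 promoter only with Renilla not read in this screen; 0% = Sendai virus plus DMSO and 100% = medium plus DMSO without virus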); details: HEK293 RL24 IRF3 luciferase reporter, at 10 µM, stronger effect = higher value
[12] = TLR3 IRF3 reporter activation blockers – cell-based, poly I:C stimulus, luciferase, 10K MLSCN set, primary screen (AID 602277;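 active = inhibition of the reporter signal at or above 50%; inactive = inhibition below 50%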); details: HEK293-TLR3 RL24 IRF3 luciferase reporter, at 10 µM, stronger effect = higher value
[13] = measured here: cell density z-score
[14] = measured here: nuclear c-Myc green intensity z-score
[15] = measured here: nuclear pErk red intensity z-score, stronger effect = higher value

Sequence of Voltage-gated potassium channel subunit beta-2 (Rattus norvegicus) (P62483 whole entry, looked up): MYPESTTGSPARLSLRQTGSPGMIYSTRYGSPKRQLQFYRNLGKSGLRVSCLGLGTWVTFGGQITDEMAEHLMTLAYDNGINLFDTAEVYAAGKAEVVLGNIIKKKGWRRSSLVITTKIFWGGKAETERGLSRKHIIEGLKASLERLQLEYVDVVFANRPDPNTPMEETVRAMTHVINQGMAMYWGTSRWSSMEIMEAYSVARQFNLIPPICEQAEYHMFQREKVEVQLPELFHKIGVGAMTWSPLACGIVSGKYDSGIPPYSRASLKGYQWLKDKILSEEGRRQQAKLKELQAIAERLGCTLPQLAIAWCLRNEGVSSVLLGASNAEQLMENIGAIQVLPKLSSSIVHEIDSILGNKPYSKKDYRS
Sequence of Alpha-2C adrenergic receptor (Homo sapiens) (P18825 whole entry, looked up): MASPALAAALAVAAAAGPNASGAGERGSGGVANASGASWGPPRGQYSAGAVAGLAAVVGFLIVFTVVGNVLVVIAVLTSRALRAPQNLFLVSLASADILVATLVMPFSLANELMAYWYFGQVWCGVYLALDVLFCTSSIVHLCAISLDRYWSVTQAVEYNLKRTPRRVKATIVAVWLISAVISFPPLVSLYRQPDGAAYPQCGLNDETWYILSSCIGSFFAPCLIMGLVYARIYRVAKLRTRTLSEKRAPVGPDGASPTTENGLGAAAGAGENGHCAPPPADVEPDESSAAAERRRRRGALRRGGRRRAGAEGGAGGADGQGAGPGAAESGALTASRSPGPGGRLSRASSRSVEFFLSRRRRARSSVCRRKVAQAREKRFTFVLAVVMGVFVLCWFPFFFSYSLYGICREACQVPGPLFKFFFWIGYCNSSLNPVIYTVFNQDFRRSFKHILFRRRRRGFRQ
Sequence of Dual specificity protein phosphatase 6 (Homo sapiens) (Q16828 whole entry, looked up): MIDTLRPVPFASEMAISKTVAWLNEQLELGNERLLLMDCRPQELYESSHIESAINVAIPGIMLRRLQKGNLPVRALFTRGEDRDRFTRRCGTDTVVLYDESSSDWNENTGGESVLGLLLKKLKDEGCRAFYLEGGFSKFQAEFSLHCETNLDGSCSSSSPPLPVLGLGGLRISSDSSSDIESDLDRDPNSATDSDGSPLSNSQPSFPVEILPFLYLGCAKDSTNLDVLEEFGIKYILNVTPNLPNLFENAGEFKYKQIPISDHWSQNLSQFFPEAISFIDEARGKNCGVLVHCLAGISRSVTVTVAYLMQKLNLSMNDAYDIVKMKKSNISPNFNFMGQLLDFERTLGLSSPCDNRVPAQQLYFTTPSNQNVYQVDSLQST

SMILES | cell count [1] | inhibition [1] | inhibition of aggregation [2] | nuclei count [2] [%] | inhibition [3] | nuclei count [3] [%] | z-score [4, 13] | z-score [4, 14] | z-score [4, 15] | inhibition [5] | fluorescence slope [6] | NADPH fluorescence slope [7] | slope [8] | outcome [9] | inhibition [10] | inhibition [11] | inhibition [12]
CCCN(CCC)C(=O)C(CCC(=O)O)NC(=O)c1ccccc1 (stereo not given) | 589 | -1.1% (inactive) | 11.8% (inactive) | 92.5 | -37.3% (inactive) | 118 | -1.75 | 0.853 | -0.876 | 5.79% (inactive) | -0.461 (inactive) | -3.2e-05 (inactive) | 0.00459 (inactive) | inactive | 5.36% (inactive) and -10.6% (inactive) | 11.3% (inactive) | 28% (inactive)
CC(C)C[C@H](NC(=O)[C@@H]1O[C@H]1C(=O)O)C(=O)NCCCCN=C(N)N | 565 | 1.2% (inactive) | 14.2% (inactive) | 93.3 | -70.2% (inactive) | 120 | 0.0952 | -0.437 | 0.847 | 3.45% (inactive) | -0.492 (inactive) | -4.3e-05 (inactive) | 0.00515 (inactive) | inactive | 9.72% (inactive) | 13.8% (inactive) | 45.3% (inactive)
O=C(CCCN1CC=C(n2c(=O)[nH]c3ccccc32)CC1)c1ccc(F)cc1 | 658 | -2.1% (inactive) | -8.1% (inactive) | 105 | -156% (inactive) | 128 | -0.186 | 0.167 | 0.602 | 19.2% (inactive) | -0.516 (inactive) | -7.4e-05 (inactive) | 0.00484 (inactive) | inactive | 5.84% (inactive) | -12.2% (inactive) | -37.3% (inactive)
O=C(O)c1ccc(COc2c(F)c(F)c(F)c(F)c2F)o1 | 492 | -12.2% (inactive) | -42.8% (inactive) | 99.6 | -83.7% (inactive) | 129 | 0.991 | -1.28 | -0.83 | -3.5% (inactive) | -0.433 (inactive) | -0.000148 (inactive) | 0.00486 (inactive) | inactive | -7.74% (inactive) | -5.03% (inactive) | -6.07% (inactive)
OC(CCCN1CCC(O)(c2ccc(Cl)cc2)CC1)c1ccc(F)cc1 (stereo not given) | 686 | -2.4% (inactive) | -13.4% (inactive) | 116 | -82.7% (inactive) | 118 | 1.1 | 0.439 | -0.848 | 14.6% (inactive) | -0.468 (inactive) | -6.6e-05 (inactive) | 0.00402 (inactive) | inactive | 20.5% (inactive) | 12.8% (inactive) | 40.2% (inactive)
